Measured values from PubChem BioAssay (NCATS).
Inconclusive results are not listed. Where a call stands in place of a potency, no number is given. Active and inactive are the calls of the source. The call rests on the fitted dose curve; in most records, active means well fitted curve in the direction sought with a large enough effect; inconclusive means small, poorly fitted or top-dose-only effect, or another doubt; inactive means no such curve, though single readings can be large; an effect the other way counts as inactive or inconclusive.

How the values were obtained:
[1] = Confirmatory screen GU Rhodamine qHTS for Zika virus inhibitors qHTS (AID 1347157); further: nearly all actives have a fitted effect of over 70% in size; further: potency means the concentration at half of the fitted maximal effect
Procedure, shortened: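 Percent inhibition derives from the 15-min fluorescence change (ex 480, em 540 nm), normalized to no-enzyme and no-inhibitor wells. Reactions contained 25 nM NS2B-NS3 complex and 1.5 microM substrate in 10 mM Tris-HCl pH 8.0.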

[2] = test system: Zika virus NS2B-NS3 protease (linked); experiment: 384 well plate NINDS AMC confirmatory qHTS for Zika virus inhibitors (AID 1347163); conditions: Recombinant NS2B-NS3 protease, Ac-VKTGKR-AMC fluorescence; further: potency means the concentration at half of the fitted maximal effect; nearly all actives have a fitted effect of over 50% in size
Procedure, shortened: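 Enzyme (5, 30 or 60 nM final) first met test compounds for ~15 min. The AMC-tagged peptide Ac-VKTGKR-AMC followed at 30 microM. Fluorescence was then recorded at 25 min and scaled against no-enzyme and no-inhibitor wells.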

[3] = test system: Zika virus NS2B-NS3 protease (linked construct); experiment: 384 well plate NINDS Rhodamine confirmatory qHTS for Zika virus inhibitors (AID 1347164); further: nearly all actives have a fitted effect of over 65% in size; further: potency means the concentration at half of the fitted maximal effect; on activity change, negative = inhibition: top concentration of the series differs between compounds
From the text: Description: Assay Submitters (PI): Avindra Nath, Ph.D., National Institute of Neurological Disorders and Stroke (NINDS), Bethesda, MD Radhakrishnan Padmanabhan, Ph.D., Georgetown University (GU), Washington D.C. Zika Virus causes congenital defects, including microcephaly and is associated with Guillain-Barre syndrome, eningoencephalitis and myelitis in infected adult. […] Using a target-based approach, we hope to establish a screening paradigm to uncover novel, cell-active NS2B-NS3 protease (Zika Virus) specific inhibitors from NCATS' collection of small molecules using qHTS. […] Four assay panel was created to identify potential Zika Virus inhibitors. Namely, (1) GU unlinked NS2B-NS3 AMC tagged protease qHTS, (2) GU unlinked NS2B-NS3 Rhodamine tagged protease qHTS, (3) NINDS linked NS2B-NS3 AMC tagged protease qHTS, (4) NINDS linked NS2B-NS3 Rhodamine tagged protease qHTS. Active compounds are validated using a secondary assay in 384 well plate format. Early Translation Branch (ETB) National Center for Advancing Translational Sciences (NCATS), Rockville, MD National Institute of Health (NIH), Bethesda, Maryland
384-well NINDS Rhodamine Assay: The protease was diluted to 7.5 nM, 40.9 nM, or 82 nM in assay buffer and dispensed into a 96-well PCR plate (Applied Biosystems); 20 or 22 microL was transferred to a black 384-well assay plate (final protease concentration of 5 nM, 30 nM, or 60 nM, respectively). Compounds (3 microL, 1 microM - 10 mM, DMSO) were diluted and transferred to the assay plate (final concentrations ranged from 100 nM to 1 mM). Compounds were incubated with protease for ~15 minutes. The substrate, Rhodamine 110 (Ac-LKRR-Rd; Genscript), was dissolved in DMSO to a concentration of 6 mM and further diluted into assay buffer to a working concentration of 180 microM, then dispensed into a 384-well preparation plate (Eppendorf). […] After 25 minutes, the fluorescence intensity (excitation: 485 nm, emission: 538 nm) was measured and normalized to no-enzyme and no-inhibitor controls. […]

[4] = Tertiary RLuc qRT-PCR qHTS assay for Zika virus inhibitors (AID 1347169); further: nearly all actives have a fitted effect of over 55% in size; further: potency means the concentration at half of the fitted maximal effect; on activity change, negative = inhibition: top concentration of the series differs between compounds
Procedure, shortened: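 Vero, 1,000 cells/well, o/n 37 C; cpd pinned in DMSO; ZIKV-RLuc Cambodian, MOI 1-2, 48-72 h 37 C; live-cell RLuc substrate, lum read at 1-1.5 h.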

[5] = test system: Zika virus NS2B-NS3 protease; experiment: Primary screen GU AMC qHTS for Zika virus inhibitors (AID 1347154); further: nearly all actives have a fitted effect of over 70% in size
Procedure, shortened: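 Unlinked Zika NS2B hydrophilic domain/NS3 protease domain noncovalent complex (25 nM final) in 10 mM Tris-HCl pH 8.0, 0.01% Tween 20, with AMC peptide substrate. Fluorescence (ex 340, em 450 nm) change over 15 min, room temperature; percent inhibition fitted to 4-parameter Hill equation.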

[6] = test system: Zika virus NS2B-NS3 protease (unlinked complex); experiment: Primary screen GU Rhodamine qHTS for Zika virus inhibitors: Unlinked NS2B-NS3 protease assay (AID 1347159); further: nearly all actives have a fitted effect of over 60% in size
Procedure, shortened: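 Percent inhibition came from the 15-min rise in Rhodamine110 fluorescence (1.5 microM substrate, ~15% conversion), normalized to no-inhibitor and no-enzyme wells and Hill-fitted. Unlinked protease, 25 nM, pH 8.0 Tris buffer; compounds up to 114 microM, 15-min preincubation.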

[7] = test system: Zika virus NS2B-NS3 protease (linked construct); experiment: Primary screen NINDS Rhodamine qHTS for Zika virus inhibitors (AID 1347160); further: nearly all actives have a fitted effect of over 55% in size
Procedure, shortened: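 Rhodamine110-peptide cleavage (1.5 µM substrate) by 25 nM linked NS2B-NS3 enzyme at pH 8.0 (Tris, Tween 20), after 15 min RT preincubation with compounds; 15-min fluorescence change normalized to controls and Hill-fitted.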

[8] = Confirmatory screen NINDS Rhodamine qHTS for Zika virus inhibitors (AID 1347161);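 further: purified Zika NS2B-NS3 protease with linked NS2B cofactor domain and Rhodamine110 peptide substrate; series mostly up to about 110 µM; nearly all actives have a fitted effect of over 60% in size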
Procedure, shortened: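 Each compound, titrated, sat 15 min with 25 nM linked protease before 1.5 microM Rhodamine110 substrate went in. Fluorescence gain over the next 15 min, in pH 8.0 Tris with Tween 20, gave Hill-fitted curves.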

CC1(C)CCC(CN2CCN(c3ccc(C(=O)NS(=O)(=O)c4ccc(NCC5CCOCC5)c([N+](=O)[O-])c4)c(Oc4cnc5[nH]ccc5c4)c3)CC2)=C(c2ccc(Cl)cc2)C1
Potency [1]: 1.21 µM (active)
Potency [2]: 31.6 µM (active)
Potency [3]: inactive
Potency [4]: 5.72 µM (active)

NC(=O)c1ccc2nc(-c3ccc(Oc4ccc(Cl)cc4)cc3)[nH]c2c1
Potency [3]: 251 µM (active)

NC(=O)c1cccc2[nH]c(-c3ccc([C@H]4CCCN4)cc3F)nc12
Potency [4]: inactive

CC1(C)CCC2=C(O1)c1ccccc1C(=O)C2=O
Potency [5]: inactive

O=C(NCc1ccncc1)C12C[C@H]3C[C@@H](C1)CC(c1ccc(Cl)cc1)(C3)C2
Potency [5]: inactive

Clc1ccc(-c2nc3sccn3c2C=NOCc2ccc(Cl)c(Cl)c2)cc1
Potency [5]: inactive

CN(C)C1CCN(C(=O)c2ccc(NC(=O)Nc3nc(N4CCOCC4)nc(N4CCOCC4)n3)cc2)CC1
Potency [5]: inactive
Potency [6]: inactive
Potency [7]: inactive

O=C(O)c1ccccc1C(=O)Nc1ccc(-c2ccccc2)cc1
Potency [5]: inactive
Potency [6]: inactive
Potency [7]: inactive

Cc1ccc(/C=N/NC(=O)c2ccccc2Oc2ccccc2)o1
Potency [5]: inactive

CC(=Cc1ccccc1)C=C1SC(=S)N(CC(=O)O)C1=O
Potency [5]: inactive

O=C(O)C=Cc1ccc(O)c(O)c1
Potency [5]: inactive

CC(=O)O[C@]1(C(C)=O)CC[C@@H]2[C@@H]3C[C@H](C)C4=CC(=O)CC[C@]4(C)[C@H]3CC[C@@]21C
Potency [5]: inactive

Cn1c(N2CCCCS2(=O)=O)nc(C(=O)NCc2ccc(F)cc2)c(O)c1=O
Potency [5]: inactive
Potency [6]: inactive
Potency [7]: inactive

O=C(Nc1cc(Cl)cc2c1[nH]c1cnccc12)c1cccnc1
Potency [5]: inactive

COCCCCC(=NOCCN)c1ccc(C(F)(F)F)cc1
Potency [5]: inactive

CC1(C)CCC[C@@]2(C)[C@@H]1CC[C@@]1(C)OC(=O)C[C@H]21
Potency [5]: inactive

O=C(O)c1cc(-c2ccccc2)nc2ccccc12
Potency [5]: inactive
Potency [6]: inactive

NC(=O)[C@@H](CCC(F)(F)F)N(Cc1ccc(-c2ncon2)cc1F)S(=O)(=O)c1ccc(Cl)cc1
Potency [5]: inactive

O=C1NC(=O)C(=Cc2ccc3c(c2)OC(F)(F)O3)S1
Potency [5]: inactive

CC=CCC(C)C(O)C1C(=O)NC(CC)C(=O)N(C)CC(=O)N(C)C(CC(C)C)C(=O)NC(C(C)C)C(=O)N(C)C(CC(C)C)C(=O)NC(C)C(=O)NC(C)C(=O)N(C)C(CC(C)C)C(=O)N(C)C(CC(C)C)C(=O)N(C)C(C(C)C)C(=O)N1C (stereo not given)
Potency [5]: inactive

Cc1nc(N)sc1-c1ccnc(Nc2ccc(N3CCOCC3)cc2)n1
Potency [5]: inactive
Potency [6]: inactive
Potency [7]: inactive

CCC(CC)[C@H](NC(C)=O)[C@@H]1[C@H](O)[C@@H](C(=O)O)C[C@@H]1N=C(N)N
Potency [5]: inactive

O=C(NC1CCOCC1)c1ccc(-c2cc(-c3cn[nH]c3-c3ccccn3)ccn2)cc1
Potency [5]: inactive
Potency [6]: inactive
Potency [7]: inactive

COc1ccc2cccc(CCNC(C)=O)c2c1
Potency [5]: inactive

Cc1nnc(C(C)C)n1C1C[C@H]2CC[C@@H](C1)N2CC[C@H](NC(=O)C1CCC(F)(F)CC1)c1ccccc1 (stereo not given in full)
Potency [5]: inactive

C[N+]1(C)[C@@H]2CC(OC(=O)[C@H](CO)c3ccccc3)C[C@H]1[C@H]1O[C@@H]12 (stereo not given in full)
Potency [5]: inactive

NC(=O)c1cccc(-c2cc(Nc3ccc(OC(F)(F)F)cc3)ncn2)c1
Potency [5]: inactive
Potency [6]: inactive
Potency [7]: inactive

O=c1c(O)c(-c2ccc(O)cc2)oc2cc(O)cc(O)c12
Potency [5]: inactive
Potency [1]: inactive
Potency [8]: inactive
activity change, negative = inhibition [4]: 13.5% [at 0.997 µM] (inactive)

Cc1ccccc1C(C(=O)NC1CCCCC1)N(C(=O)Cn1ccnc1C)c1cccc(F)c1 (stereo not given)
Potency [5]: inactive
Potency [6]: inactive
Potency [7]: inactive

CO[C@H]1C[C@@H]2CC[C@@H](C)[C@@](O)(O2)C(=O)C(=O)N2CCCC[C@@H]2C(=O)O[C@H]([C@@H](C)C[C@@H]2CC[C@H](O)[C@H](OC)C2)CC(=O)[C@H](C)C=C(C)[C@@H](O)[C@@H](OC)C(=O)[C@H](C)C[C@H](C)C=CC=CC=C1C
Potency [5]: inactive

CC(C)C[C@H](CC(=O)O)C(=O)N[C@@H](Cc1c[nH]c2ccccc12)C(=O)N[C@@H](C)c1ccccc1
Potency [5]: inactive

Cc1ccc(C(C)(O)c2nc3ccccc3s2)c(C)c1 (stereo not given)
Potency [5]: inactive

CC1(C)O[C@H]2C[C@@H]3[C@H]4CCC5=CC(=O)C=C[C@]5(C)[C@@]4(F)[C@@H](O)C[C@]3(C)[C@]2(C(=O)CO)O1
Potency [5]: inactive

CC(C)(C)C(=O)Oc1ccc2c(c1)nc(NC(=O)c1cccc([N+](=O)[O-])c1)n2CCCO
Potency [5]: inactive
